Assay results reported in PubChem BioAssay.
Where “and” joins values, the source holds several entries; their conditions need not be identical. Identical values can stand only once. Inconclusive results are not listed. Calls of active or inactive are those of the source.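 The calls were made as follows, unless noted: active = normalized viability below 100% at a tested concentration; inactive = the rest.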

Key:
[1] = P. berghei load reduction in hepatocytes – cell-based, HepG2, luciferase luminescence, HepG2 viability, primary screen (AID 624349; in the data active = parasite load remaining mostly below about 12%, no sharp cut-off; inactive = mostly above about 10%;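 also: 100% = mean of DMSO negative control wells on the same plate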); conditions: P. berghei liver stage in HepG2, luciferase luminescence, concentration not given here; parasite load remaining: stronger effect = lower value; viability: measured here: HepG2 viability without parasites
[2] = Wnt pathway potentiators raising nuclear beta-catenin – imaging, WNT3A-conditioned medium, mouse C2C12, NPC library, primary screen (AID 1117326; in the data active = nuclear beta-catenin stimulation mostly above about 4.2%, no sharp cut-off; inactive = mostly below about 10%); conditions: stronger effect = higher value
[3] = stimulators of insulin release from INS-1E, primary screen, cell-based, 5 mM glucose, NPC library (AID 1117329;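 active = compound raises insulin release from rat beta cells at 5 mM glucose, no numeric limit stated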); conditions: rat INS-1E insulin secretion, at 10 µM, stronger effect = higher value
[4] = growth inhibition of GSK3B-pretreated HCT116 cells – cell-based, CellTiter-Glo, 0.2 to 20 µM (AID 1117336;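 active = compounds lowering colon cancer cell viability after pretreatment blocking the GSK3B kinase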); conditions: HCT116 viability after GSK3B inhibitor, at 20 µM, stronger effect = higher value
[5] = inhibition of endothelial tube formation, primary screen, imaging, VEGF stimulated, CD31 staining, tube area, NPC library (AID 1117340;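 active = compound that reduces growth-factor-driven endothelial tube area in a mixed cell culture, no cutoff stated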); conditions: VEGF-stimulated ADSC/ECFC co-culture, at 10 µM, stronger effect = higher value
[6] = GLP1 release stimulators, primary, NCI-H716, NPC library (AID 1117341;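 active = compound raises GLP1 secretion from the human gut endocrine cells, with no numeric limit stated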); conditions: NCI-H716 cells, at 10 µM, stronger effect = higher value
[7] = HCT116 colon cancer cell growth inhibition, primary screen, CellTiter-Glo luminescence, NPC library (AID 1117342;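 active = compounds that lower survival of HCT116 colon cancer cells in the luminescence readout, no numeric limit stated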); conditions: at 20 µM (top of the series)
[8] = reduced SW480 viability measured with CellTiter-Glo, NPC library, primary (AID 1117343;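 active = compounds that lower viability of the colon cancer cells in the luminescence readout, with no numeric limit stated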); conditions: CellTiter-Glo luminescence; at 20 µM (top of the series) unless noted
[9] = NPC library primary testing for decreased DLD-1 cell viability via CellTiter-Glo (AID 1117346;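 active = compounds that lower survival of DLD-1 colon cancer cells in the luminescence readout, no cutoff given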); conditions: DLD-1 viability, CellTiter-Glo luminescence; at 20 µM (top of the series)
[10] = viability loss in pontine glioma line – cell-based, SU-DIPG-XVII, MIPE5.0, CellTiter-Glo, qHTS, dose response (AID 1347060; cut-off not given, nearly all actives have AC50 up to about 26 µM;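 as to AC50: cells exposed to compound for 48 hours before viability readout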); conditions: CellTiter-Glo ATP luminescence
[11] = viability loss in pontine glioma line – cell-based, SU-DIPG-XIII, MIPE4.0, CellTiter-Glo, qHTS, dose response (AID 1347061; cut-off not given, nearly all actives have AC50 up to about 37 µM;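 also: cells exposed to compound for 48 hours before readout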); conditions: CellTiter-Glo ATP luminescence
[12] = viability loss in pontine glioma line – cell-based, JHH-DIPG-1, MIPE4.0, CellTiter-Glo, qHTS, dose response (AID 1347062; cut-off not given, nearly all actives have AC50 up to about 27 µM); conditions: JHH-DIPG-1 viability, CellTiter-Glo ATP luminescence
[13] = growth inhibition of DIPG cells – cell-based, MIPE5.0 library, qHTS (AID 1347068; cut-off not given, nearly all actives have IC50 up to about 30 µM); conditions: SU-DIPG-XXV viability
[14] = viability loss with induced miR-34 in A549 – imaging, A549 dox-inducible miR-34, nuclei and caspase counts, primary screen (AID 1347080;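 active = compounds whose cell count with miR-34 switched on is under 0.7 times the count with it off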); conditions: A549 miR-34 inducible, Hoechst nuclei count, 48 h
[15] = MELAS cybrid and Rieske KO viability enhancers – cell-based, MELAS cybrids, Rieske KO mouse fibroblasts, CellTiter-Glo, primary screen (AID 1508586;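 active = mean z-score across replicates of 1.96 or higher in either the MELAS or the Rieske mutant cell line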;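 also: z relative to plate mean and SD of compound and empty wells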); conditions: low glucose
[16] = drug combination growth inhibition, ovarian cancer – cell-based, oncology-focused library, rucaparib conditional, profiling panel (AID 1508598); conditions: patient-derived ovarian cancer cells, CellTiter-Glo viability, 144 h, stronger effect = lower value
[17] = galactose survival enhancers in mitochondrial complex I cybrids – cell-based, galactose medium, ATP luminescence, primary screen (AID 1645843;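 active = z-score of at least 1.8 in each of two replicates, scored against plate mean and spread of sample wells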;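 also: positive z means more ATP and so rescue of galactose-driven cybrid death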); conditions: complex I mutant cybrid cells, 72 h, stronger effect = higher value
[18] = system: Aerobactin synthetase IucA (Klebsiella pneumoniae); test: inhibition of K. pneumoniae IucA enzyme – biochemical, Tocris library, absorbance (AID 1345561; call rule not given here;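 also: 100% = enzyme without compound and 0% = no enzyme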); conditions: purified IucA enzyme assay, absorbance (OD) read-out; stronger effect = lower value;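 tested at 8 µM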
[19] = stronger effect = lower value, cell number ratio, induced over uninduced
[20] = measured here: relative caspase fold change +Dox/-Dox
[21] = measured here: total cells with miR-34 induction, stronger effect = lower value
[22] = measured here: total cells without miR-34 induction

Clc1ccc(Nc2nnc(Cc3ccncc3)c3ccccc23)cc1
0.486 and -0.638 and 0.713: z-score ([15]; Rieske KO mouse fibroblast survival, CellTiter-Glo 72 h)
inactive: parasite load remaining [1] 24.4% | nuclear beta-catenin stimulation ([2]; at 10 µM) -2.6% | insulin secretion stimulation [3] 9.3% | GLP1 secretion stimulation [6] -2.6% | inhibition of viability [7] 36% | viability decrease (inhibition) [9] 35.7% | outcome [11] | outcome [12] | outcome [13] | fold change [14, 19] 0.99 and 0.927 | z-score ([15]; MELAS cybrid survival, CellTiter-Glo 48 h, stronger effect = higher value) -0.464 and -0.665 and -0.288 | viability ([16]; at 0.000305 µM, OCI-C5x cells, with rucaparib 10 µM, 100% = cells with rucaparib alone) 121% | viability ([16]; at 0.00122 µM, OCI-C5x cells, with rucaparib 10 µM, 100% = cells with rucaparib alone) 125% | viability ([16]; at 0.00122 µM, OCI-P5x cells, with rucaparib 20 µM, 100% = cells with rucaparib alone) 102% | viability ([16]; at 0.00488 µM, OCI-C5x cells, with rucaparib 10 µM, 100% = cells with rucaparib alone) 117% | viability ([16]; at 0.00488 µM, OCI-P5x cells, without rucaparib) 100% | viability ([16]; at 0.0195 µM, OCI-C5x cells, with rucaparib 10 µM, 100% = cells with rucaparib alone) 121% | viability ([16]; at 0.0195 µM, OCI-P5x cells, with rucaparib 20 µM, 100% = cells with rucaparib alone) 102% | viability ([16]; at 0.0781 µM, OCI-C5x cells, with rucaparib 10 µM, 100% = cells with rucaparib alone) 114% | viability ([16]; at 0.0781 µM, OCI-P5x cells, with rucaparib 20 µM, 100% = cells with rucaparib alone) 101% | viability ([16]; at 0.313 µM, OCI-C5x cells, with rucaparib 10 µM, 100% = cells with rucaparib alone) 125% | viability ([16]; at 0.313 µM, OCI-C5x cells, without rucaparib) 110% | viability ([16]; at 0.313 µM, OCI-P5x cells, with rucaparib 20 µM, 100% = cells with rucaparib alone) 100% | viability ([16]; at 0.313 µM, OCI-P5x cells, without rucaparib) 105% | viability ([16]; at 1.25 µM, OCI-C5x cells, with rucaparib 10 µM, 100% = cells with rucaparib alone) 129% | viability ([16]; at 1.25 µM, OCI-C5x cells, without rucaparib) 115% | viability ([16]; at 1.25 µM, OCI-P5x cells, with rucaparib 20 µM, 100% = cells with rucaparib alone) 105% | viability ([16]; at 5 µM, OCI-C5x cells, with rucaparib 10 µM, 100% = cells with rucaparib alone) 128% | viability ([16]; at 5 µM, OCI-C5x cells, without rucaparib) 142% | z-score [17] 1.34
4800 and 8110: cell count [14, 21]
-0.4%: nuclear beta-catenin stimulation ([2]; stimulation, at 2 µM)
4850 and 8750: cell count [14, 22]
active: viability decrease [4] 76.2% | tube area decrease [5] 104% | viability decrease (inhibition) [8] 51.3% | AC50 [10] 16.6 µM | viability ([16]; at 0.000305 µM, OCI-C5x cells, without rucaparib) 86.5% | viability ([16]; at 0.000305 µM, OCI-P5x cells, with rucaparib 20 µM, 100% = cells with rucaparib alone) 94.6% | viability ([16]; at 0.000305 µM, OCI-P5x cells, without rucaparib) 89.3% | viability ([16]; at 0.00122 µM, OCI-C5x cells, without rucaparib) 97.1% | viability ([16]; at 0.00122 µM, OCI-P5x cells, without rucaparib) 94.6% | viability ([16]; at 0.00488 µM, OCI-C5x cells, without rucaparib) 98.5% | viability ([16]; at 0.00488 µM, OCI-P5x cells, with rucaparib 20 µM, 100% = cells with rucaparib alone) 99.2% | viability ([16]; at 0.0195 µM, OCI-C5x cells, without rucaparib) 99.4% | viability ([16]; at 0.0195 µM, OCI-P5x cells, without rucaparib) 95.6% | viability ([16]; at 0.0781 µM, OCI-C5x cells, without rucaparib) 98.5% | viability ([16]; at 0.0781 µM, OCI-P5x cells, without rucaparib) 95.5% | viability ([16]; at 1.25 µM, OCI-P5x cells, without rucaparib) 94.9% | viability ([16]; at 5 µM, OCI-P5x cells, with rucaparib 20 µM, 100% = cells with rucaparib alone) 95.2% | viability ([16]; at 5 µM, OCI-P5x cells, without rucaparib) 99.5%
0.974 and 0.999: fold change [14, 20]
144%: viability [1]

Nc1ccn(C[C@@H](CO)OCP(=O)(O)O)c(=O)n1
0.4%: nuclear beta-catenin stimulation ([2]; stimulation, at 2 µM)
active: viability decrease (inhibition) [8] 109%
inactive: nuclear beta-catenin stimulation ([2]; at 10 µM) 1.2% | insulin secretion stimulation [3] 1.05% | viability decrease [4] 22.7% | tube area decrease [5] -2.6% | GLP1 secretion stimulation [6] 0.9% | inhibition of viability [7] 14.9% | viability decrease (inhibition) [9] 2.8% | outcome [10] | outcome [11] | outcome [12] | outcome [13]

CC1(COc2ccc(CC3SC(=O)NC3=O)cc2)CCCCC1 (configuration not stated)
6130 and 5780 and 8200: cell count [14, 22]
inactive: nuclear beta-catenin stimulation ([2]; at 10 µM) 2.4% | insulin secretion stimulation [3] 1.9% | tube area decrease [5] 14% | GLP1 secretion stimulation [6] 6.6% | remaining activity [18] 110% | fold change [14, 19] 0.913 and 1.03 and 0.948 | z-score [17] -0.49
1.5%: nuclear beta-catenin stimulation ([2]; stimulation, at 2 µM)
1.87 and 1.11 and 0.669: fold change [14, 20]
5590 and 5930 and 7780: cell count [14, 21]
active: viability decrease [4] 99% | inhibition of viability [7] 101% | viability decrease (inhibition) [8] 146% | viability decrease (inhibition) [9] 105%
